This note sets out measurements from PubChem BioAssay.

The source made the active and inactive calls.

Assay [1] deals with PRMT1 (protein arginine N-methyltransferase 1). Kind of assay: small molecules binding arginine methyltransferase PRMT1 – biochemical, small-molecule microarray, 635 nm fluorescence, primary screen (AID 1088).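 Also: binding of Prmt1 protein to compounds spotted on small-molecule microarray slides.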 The conditions noted are these: higher = more signal.
A short description of assay [2]: growth effects on S. cerevisiae YJM789 – YJM789 clinical isolate, OD600, 24 h, basal, primary screen (AID 1089).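 Also: growth of clinical yeast isolate S. cerevisiae YJM 789 seeded 1000 cells per well; test concentration not given here.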 The conditions noted are these: higher = more signal, called active from +8 up or from −8 down.
A short description of assay [3]: S. pombe growth modifiers, basal conditions – strain 972, OD600, 24 h, no modulator, primary screen (AID 1090).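 Also: basal condition with compound alone and no growth modifier present; test concentration not given here.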 Particulars: S. pombe 972 growth, higher = more signal, called active from +8 up or from −8 down.
A short description of assay [4]: budding yeast growth modifiers under rapamycin – strain BY4716, OD600, 96 h, primary screen (AID 1091). Also: test concentration not given here. The conditions noted are these: S. cerevisiae BY4716 + rapamycin, higher = more signal, called active from +8 up or from −8 down.
Assay [5] has as its target Torsin-1A-interacting protein 2 (Homo sapiens) (UniProt Q8NFQ8). As to the kind of experiment: small molecules binding lysate-expressed LULL1 – cell lysate, human LULL1 lysate, 635/667 nm fluorescence, primary screen (AID 1092).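 Also: probe is lysate of COS7 cells overexpressing human LULL1; score merges per-feature 667 nm fluorescence with signal-to-noise.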 The conditions noted are these: small-molecule microarray, hLULL1 lysate binding, 635 nm fluorescence; higher = more signal.
Assay [6] in a line: optical density change of DRC41 E. coli – strain DRC41, OD650, 24 h, E. coli filamentation project, primary screen (AID 1093).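 Also: MC1000 strain lacking acrAB efflux and sulA so SOS filamentation is blocked; test concentration not given here.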 The conditions noted are these: E. coli DRC41 growth, higher = more signal, called active from +8 up or from −8 down.
Assay [7] in a line: probe aLefty2 binding to arrayed compounds – biochemical, biotinylated probe, 635/667 nm fluorescence, primary screen (AID 1094).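 Also: score merges spot fluorescence near 667 nm with spot signal-to-noise ratio.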 Particulars: small-molecule microarray, higher = more signal.
In assay [8] the test system is Noggin (protein binding on small-molecule microarray). Kind of assay: small molecules binding Noggin protein – biochemical, 635/667 nm fluorescence, primary screen (AID 1095).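 Also: score merges 667 nm feature fluorescence with signal to noise over triplicate slides.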 The conditions noted are these: 635 nm fluorescence, higher = more signal.
Assay [9] has as its target Neurogenic locus notch homolog protein 3 (Homo sapiens) (UniProt Q9UM47). Kind of assay: small molecules binding NOTCH3 protein – biochemical, 635/667 nm fluorescence, primary screen (AID 1096). Particulars: small-molecule microarray, 635 nm fluorescence, higher = more signal.
Assay [10] can be described thus: probe aEGFR binding to arrayed compounds – biochemical, biotinylated probe, 635/667 nm fluorescence, primary screen (AID 1097).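 Also: probe is a biotinylated anti-EGFR antibody binding compounds printed on slides; score combines fluorescence near 667 nm and signal to noise of each spot.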 The conditions noted are these: small-molecule microarray, higher = more signal.
Assay [11] relates to Plasmodium falciparum Sir2 (PF13_0152, Sir2A). Kind of assay: Plasmodium falciparum Sir2A binding compounds – biochemical, small-molecule microarray, 635 nm fluorescence, primary screen (AID 1098).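 Also: score merges spot fluorescence intensity with its signal-to-noise ratio.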 The conditions noted are these: fluorescence 635 nm, higher = more signal.
Assay [12] in a line: probe aDKK1 binding to arrayed compounds – biochemical, biotinylated probe, 635/667 nm fluorescence, primary screen (AID 1099).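 Also: score merges 667nm spot fluorescence with signal to noise across triplicate slides; reference of the scale not given here.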 The conditions noted are these: small-molecule microarray, higher = more signal.
Assay [13] is described as follows: probe aCHRDL2 binding to arrayed compounds – biochemical, biotinylated probe, 635/667 nm fluorescence, primary screen (AID 1100). The conditions noted are these: small-molecule microarray, higher = more signal.
Assay [14] in a line: change in splice reporter luminescence, either direction, cell-based, HEK293, spliceosome inhibition project, primary screen (AID 1101).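 Also: HEK293 cells carrying a splicing-competent luciferase reporter gene; test concentration not given here.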 The conditions noted are these: HEK293 splicing luciferase reporter, 24 h, higher = more signal, called active from +8 up or from −8 down. (In general: In a reporter assay the amount or activity of a reporter protein is the signal.)
Assay [15] concerns the target Fibroblast growth factor 10 (Homo sapiens) (UniProt O15520). As to the kind of experiment: compounds binding fibroblast growth factor 10 – biochemical, small-molecule microarray, 635 nm fluorescence, primary screen (AID 1102). The conditions noted are these: FGF10 binding, fluorescence 635 nm, higher = more signal.
The subject of assay [16] is glycogen synthase kinase-3 (GSK3A per assay name; protocol says GSK3B). As to the kind of experiment: compounds binding glycogen synthase kinase-3 – biochemical, small-molecule microarray, 635 nm fluorescence, GSK3A, primary screen (AID 1103). Also: the record names both GSK3A and GSK3B. The conditions noted are these: fluorescence 635 nm, higher = more signal.
Assay [17] concerns the target Epidermal growth factor receptor (Homo sapiens) (UniProt P00533). As to the kind of experiment: compounds binding epidermal growth factor receptor – biochemical, small-molecule microarray, 635 nm fluorescence, primary screen (AID 1104).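 Also: score merges 667 nm emission intensity with spot signal to noise over triplicate slides.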 The conditions noted are these: EGFR binding, higher = more signal.
The target in assay [18] is Follistatin-related protein 3 (Homo sapiens) (UniProt O95633). Kind of assay: compounds binding follistatin-related protein 3 – biochemical, small-molecule microarray, 635 nm fluorescence, primary screen (AID 1105).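 Also: score merges emission near 667 nm and signal to noise per printed spot across three slides.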 Particulars: FSTL3 binding, higher = more signal.
Sequence of Follistatin-related protein 3 (Homo sapiens) (O95633 whole entry, looked up): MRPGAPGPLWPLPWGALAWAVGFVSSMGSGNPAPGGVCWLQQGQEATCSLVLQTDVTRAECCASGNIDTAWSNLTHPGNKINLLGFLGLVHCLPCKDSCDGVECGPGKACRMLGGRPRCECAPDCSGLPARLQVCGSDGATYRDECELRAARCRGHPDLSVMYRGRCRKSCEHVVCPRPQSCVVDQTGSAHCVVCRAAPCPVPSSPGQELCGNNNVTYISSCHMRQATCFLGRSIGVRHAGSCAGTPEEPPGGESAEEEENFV
Assay [19] addresses Dickkopf-related protein 1 (Homo sapiens) (UniProt O94907). As to the kind of experiment: small molecules binding DKK1 protein – biochemical, small-molecule microarray, 635 nm fluorescence scan, primary screen (AID 1106).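 Also: score merges emission near 667 nm with signal to noise over three replicate slides.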 The conditions noted are these: higher = more signal.
The test system of assay [20] is Inhibin beta A chain (activin A). Kind of assay: small molecules binding activin A – biochemical, small-molecule microarray, 635 nm fluorescence scan, primary screen (AID 1107).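 Also: mouse activin A protein probed at 4.33 µg/mL on printed slides; score merges bound-protein fluorescence near 667 nm with spot signal-to-noise.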 Particulars: INHBA, higher = more signal.

Sequence of Dickkopf-related protein 1 (Homo sapiens) (O94907 whole entry, looked up): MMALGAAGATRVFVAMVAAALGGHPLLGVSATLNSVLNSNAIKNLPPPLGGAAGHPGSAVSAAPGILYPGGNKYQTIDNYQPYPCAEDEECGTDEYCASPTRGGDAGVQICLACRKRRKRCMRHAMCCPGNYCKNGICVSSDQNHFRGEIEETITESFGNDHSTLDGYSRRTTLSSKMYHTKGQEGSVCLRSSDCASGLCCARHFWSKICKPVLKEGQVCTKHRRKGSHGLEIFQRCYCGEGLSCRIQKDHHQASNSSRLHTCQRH
Sequence of Epidermal growth factor receptor (Homo sapiens) (P00533 whole entry, looked up): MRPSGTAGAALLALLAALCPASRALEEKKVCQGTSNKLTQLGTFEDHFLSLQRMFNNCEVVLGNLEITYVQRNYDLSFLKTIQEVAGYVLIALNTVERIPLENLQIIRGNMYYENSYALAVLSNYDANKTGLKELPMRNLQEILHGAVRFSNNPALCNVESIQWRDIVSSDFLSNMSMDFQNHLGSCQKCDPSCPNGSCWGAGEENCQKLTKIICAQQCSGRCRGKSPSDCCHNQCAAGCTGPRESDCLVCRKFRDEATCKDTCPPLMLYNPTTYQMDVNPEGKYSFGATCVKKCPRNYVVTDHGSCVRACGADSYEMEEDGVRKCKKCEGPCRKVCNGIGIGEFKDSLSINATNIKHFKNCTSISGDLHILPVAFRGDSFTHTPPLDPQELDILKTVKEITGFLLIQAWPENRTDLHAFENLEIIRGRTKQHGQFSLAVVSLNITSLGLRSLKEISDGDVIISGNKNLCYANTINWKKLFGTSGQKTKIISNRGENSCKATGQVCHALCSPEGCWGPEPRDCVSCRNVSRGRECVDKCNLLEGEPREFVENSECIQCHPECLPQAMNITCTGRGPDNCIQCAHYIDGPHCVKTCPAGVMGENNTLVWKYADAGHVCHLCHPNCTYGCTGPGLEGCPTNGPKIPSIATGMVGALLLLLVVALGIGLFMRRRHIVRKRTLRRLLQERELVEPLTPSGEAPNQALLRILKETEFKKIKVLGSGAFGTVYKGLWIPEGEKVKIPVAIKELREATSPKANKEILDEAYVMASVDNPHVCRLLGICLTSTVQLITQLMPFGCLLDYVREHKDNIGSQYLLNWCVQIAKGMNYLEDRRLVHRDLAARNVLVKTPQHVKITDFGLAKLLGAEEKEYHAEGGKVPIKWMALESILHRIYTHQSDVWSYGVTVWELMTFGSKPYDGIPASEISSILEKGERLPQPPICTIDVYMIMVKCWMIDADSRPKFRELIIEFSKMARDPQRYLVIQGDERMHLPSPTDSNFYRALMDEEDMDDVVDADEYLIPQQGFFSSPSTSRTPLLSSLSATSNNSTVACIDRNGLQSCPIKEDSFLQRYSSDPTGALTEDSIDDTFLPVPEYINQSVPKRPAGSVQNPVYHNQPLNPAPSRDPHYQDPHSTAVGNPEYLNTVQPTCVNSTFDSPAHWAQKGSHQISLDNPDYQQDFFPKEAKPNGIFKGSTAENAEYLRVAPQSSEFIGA
Sequence of Torsin-1A-interacting protein 2 (Homo sapiens) (Q8NFQ8 whole entry, looked up): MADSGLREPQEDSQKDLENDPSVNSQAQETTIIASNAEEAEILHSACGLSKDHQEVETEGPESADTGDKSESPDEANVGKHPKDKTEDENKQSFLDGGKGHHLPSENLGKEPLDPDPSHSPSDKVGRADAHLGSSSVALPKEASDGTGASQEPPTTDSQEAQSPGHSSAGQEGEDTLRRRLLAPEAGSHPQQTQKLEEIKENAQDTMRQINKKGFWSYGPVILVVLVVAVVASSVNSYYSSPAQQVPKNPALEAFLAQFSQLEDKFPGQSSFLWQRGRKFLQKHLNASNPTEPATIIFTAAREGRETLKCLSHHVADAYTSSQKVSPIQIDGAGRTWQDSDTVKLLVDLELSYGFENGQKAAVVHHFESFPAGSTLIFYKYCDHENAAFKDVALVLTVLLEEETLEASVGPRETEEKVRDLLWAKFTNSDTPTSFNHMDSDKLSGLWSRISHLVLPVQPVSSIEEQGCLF
Sequence of Fibroblast growth factor 10 (Homo sapiens) (O15520 whole entry, looked up): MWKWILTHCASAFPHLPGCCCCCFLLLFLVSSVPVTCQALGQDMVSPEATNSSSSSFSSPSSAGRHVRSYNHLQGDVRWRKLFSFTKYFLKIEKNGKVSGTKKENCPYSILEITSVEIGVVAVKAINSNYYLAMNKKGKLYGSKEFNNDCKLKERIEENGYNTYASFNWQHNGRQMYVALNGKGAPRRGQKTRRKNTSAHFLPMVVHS
Sequence of Neurogenic locus notch homolog protein 3 (Homo sapiens) (Q9UM47 whole entry, looked up): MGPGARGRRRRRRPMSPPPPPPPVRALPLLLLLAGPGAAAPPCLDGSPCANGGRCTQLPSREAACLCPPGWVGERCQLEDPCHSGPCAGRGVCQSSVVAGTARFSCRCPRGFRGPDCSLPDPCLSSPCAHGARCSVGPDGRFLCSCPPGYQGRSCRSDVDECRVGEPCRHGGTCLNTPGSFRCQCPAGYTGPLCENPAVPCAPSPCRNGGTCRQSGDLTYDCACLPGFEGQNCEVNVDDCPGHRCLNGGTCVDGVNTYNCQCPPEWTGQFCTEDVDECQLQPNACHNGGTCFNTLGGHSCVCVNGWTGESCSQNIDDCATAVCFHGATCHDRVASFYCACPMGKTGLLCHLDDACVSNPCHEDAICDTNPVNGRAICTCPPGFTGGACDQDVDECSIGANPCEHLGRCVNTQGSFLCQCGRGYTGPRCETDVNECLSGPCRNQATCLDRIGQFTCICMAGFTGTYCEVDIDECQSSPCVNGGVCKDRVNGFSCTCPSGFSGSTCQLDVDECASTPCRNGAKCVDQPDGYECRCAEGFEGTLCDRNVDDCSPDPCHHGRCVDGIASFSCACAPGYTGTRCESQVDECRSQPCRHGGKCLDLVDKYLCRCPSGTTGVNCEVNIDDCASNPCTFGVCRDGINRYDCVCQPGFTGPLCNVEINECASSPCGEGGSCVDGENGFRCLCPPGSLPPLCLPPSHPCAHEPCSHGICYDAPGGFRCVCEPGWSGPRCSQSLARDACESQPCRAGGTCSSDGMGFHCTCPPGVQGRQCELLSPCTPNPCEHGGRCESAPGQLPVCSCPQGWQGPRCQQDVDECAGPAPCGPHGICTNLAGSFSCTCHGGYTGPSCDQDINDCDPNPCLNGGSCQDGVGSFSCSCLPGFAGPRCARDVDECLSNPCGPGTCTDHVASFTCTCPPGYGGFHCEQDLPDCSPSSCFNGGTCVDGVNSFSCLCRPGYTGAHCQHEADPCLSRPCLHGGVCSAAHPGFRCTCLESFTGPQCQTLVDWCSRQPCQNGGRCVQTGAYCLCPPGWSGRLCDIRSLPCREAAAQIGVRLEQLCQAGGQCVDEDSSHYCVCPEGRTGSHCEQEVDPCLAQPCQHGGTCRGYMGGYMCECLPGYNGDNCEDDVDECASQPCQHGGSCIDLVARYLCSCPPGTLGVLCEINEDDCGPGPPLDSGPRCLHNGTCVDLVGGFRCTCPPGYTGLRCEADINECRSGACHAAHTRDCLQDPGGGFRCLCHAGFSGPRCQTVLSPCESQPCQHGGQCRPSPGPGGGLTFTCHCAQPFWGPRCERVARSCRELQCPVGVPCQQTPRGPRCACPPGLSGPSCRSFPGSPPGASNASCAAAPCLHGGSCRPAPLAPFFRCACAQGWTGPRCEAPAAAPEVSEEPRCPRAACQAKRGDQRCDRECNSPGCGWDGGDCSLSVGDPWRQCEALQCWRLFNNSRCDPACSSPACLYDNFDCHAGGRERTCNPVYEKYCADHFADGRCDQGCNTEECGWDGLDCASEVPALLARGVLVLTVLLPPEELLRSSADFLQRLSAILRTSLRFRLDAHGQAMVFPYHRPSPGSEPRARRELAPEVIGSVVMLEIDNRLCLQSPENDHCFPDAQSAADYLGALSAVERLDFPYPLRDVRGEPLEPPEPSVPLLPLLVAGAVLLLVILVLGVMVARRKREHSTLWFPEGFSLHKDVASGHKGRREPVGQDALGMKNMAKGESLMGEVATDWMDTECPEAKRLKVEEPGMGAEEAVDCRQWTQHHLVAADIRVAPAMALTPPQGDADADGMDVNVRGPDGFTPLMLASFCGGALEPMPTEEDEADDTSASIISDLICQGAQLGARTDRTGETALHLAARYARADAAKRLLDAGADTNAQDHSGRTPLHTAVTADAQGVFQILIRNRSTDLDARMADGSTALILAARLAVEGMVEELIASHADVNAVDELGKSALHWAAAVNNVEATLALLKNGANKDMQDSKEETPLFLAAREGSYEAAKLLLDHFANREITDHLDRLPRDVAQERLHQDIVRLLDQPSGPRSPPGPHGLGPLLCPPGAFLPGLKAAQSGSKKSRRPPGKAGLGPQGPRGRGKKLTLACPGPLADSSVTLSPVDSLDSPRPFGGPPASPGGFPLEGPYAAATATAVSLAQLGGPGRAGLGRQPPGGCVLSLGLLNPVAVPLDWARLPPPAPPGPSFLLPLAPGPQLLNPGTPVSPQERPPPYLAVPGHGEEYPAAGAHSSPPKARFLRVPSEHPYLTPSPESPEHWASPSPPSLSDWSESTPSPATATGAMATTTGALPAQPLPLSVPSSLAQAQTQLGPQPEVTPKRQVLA

With `CC(C)c1ccc(NN2C(C(O)c3ccc(F)cc3)C=CC3C(=O)N(c4ccccc4)C(=O)C32)cc1` (stereo not given), the composite z-score was 1.47 in assay [1]; 3.57 in [5]; -0.0865 in assay [7]; -0.101 in assay [8]; 1.03 in assay [9]; 0.0182 in assay [10]. For the same compound, the composite z-score in assay [11] turned out to be 1.28; in [12], 0.47; in assay [13], 0.775; in [15] it was 1.07; in [16] it was 0.275; in assay [17] it was 0.3. In addition, the composite z-score was 1.37 in assay [18], -0.0647 in [19] and 0.869 in assay [20]. Also, the z-score in assay [2] was 1.22 (inactive); in assay [3], 0.842 (inactive); in [4] it was 0.159 (inactive); in assay [6], -1.01 (inactive); in [14], -0.548 (inactive).

In the case of `CC(C)(C)OC(=O)COc1cccc(C(=O)CCN2CCOCC2)c1`, the composite z-score is 1.34 in assay [1]; 0.557 in [5]; -0.126 in [7]; -0.0786 in [8]; -0.529 in [9]; -0.0815 in assay [10]. Further, the composite z-score in assay [11] was 0.213; in assay [12], 0.684; in [13], 0.929; in assay [15] it was -0.189; in assay [16], 0.136; in assay [17], -0.67. In addition, the composite z-score in [18] was -0.272; in [19], -0.285; in [20], 1.54. Besides, the z-score in assay [2] was -0.728 (inactive); in [3], -19.8 (active); in [4], -2.13 (inactive); in assay [6], 0.328 (inactive); in assay [14] it was 0.849 (inactive).

As for `CCOc1cc(C(O)C2C=CC3C(=O)NC(=O)C3N2Nc2ccc(Cl)cc2Cl)ccc1O` (stereo not given), the composite z-score in assay [1] was -1.54; in assay [5] it was 0.0486; in assay [7], 0.0717; in [8], -0.26; in assay [9], -1.31; in assay [10], -0.16. Moreover, the composite z-score in [11] was -0.402; in assay [12], 0.737; in [13] it was 0.942; in assay [15], -0.251; in assay [16] it was -0.848; in assay [17] it was -0.238. In addition, the composite z-score in assay [18] was -0.859; in assay [19], -0.765; in [20] it was 1.37. Further, the z-score in assay [2] is -1.36 (inactive); in assay [3], -1.29 (inactive); in [4] it was 0.339 (inactive); in assay [6], -0.847 (inactive); in assay [14], 1.22 (inactive).

As for `O=C1[C@H]2C=C(I)[C@H](C[C@@H]2OCCOCCO)[C@@]12CO2`, the composite z-score in [1] is 0.582; in [5], 0.6; in assay [7], -0.239; in assay [8] it was 0.513; in assay [9], 0.733; in [10] it was -0.027. The composite z-score was 0.558 in assay [11]; -0.261 in assay [12]; -0.751 in [13]; 0.954 in assay [15]; 0.671 in assay [16]; 0.83 in assay [17]. Further, the figures for the composite z-score in assay [18], in [19] and in assay [20] were 1.12, 0.459 and 0.555, respectively. In addition, the z-score in assay [2] is 0.0387 (inactive); in [3], -0.342 (inactive); in assay [4], -0.155 (inactive); in [6], -0.935 (inactive); in assay [14], -0.0672 (inactive).

For `CCCCN1CC=CC23O[C@@H]4/C=C\CCC(C)OC(=O)C4[C@H]2C(=O)N(CCCO)[C@@H]3C1=O` (stereo not given in full), the composite z-score in assay [1] was -0.298; in assay [5], 0.879; in assay [7], -0.186; in [8], -0.908; in [9], -0.166; in assay [10], -0.217. Besides, the composite z-score in assay [11] is 1.16; in [12], -0.235; in [13] it was 0.662; in [15], -1.13; in assay [16] it was -0.496; in assay [17], -0.983. Moreover, the composite z-score is -1.04 in assay [18], -1.37 in assay [19] and -0.372 in [20]. In addition, the z-score is 0.757 (inactive) in [2]; 0.772 (inactive) in assay [3]; 0.528 (inactive) in assay [4]; 0.755 (inactive) in [6]; 0.239 (inactive) in assay [14].

Regarding `COC(=O)c1c(CC[C@@H](CO)NC(=O)N[C@@H](C)Cn2cc(-c3ccccn3)nn2)oc(C(C)=O)c1C(=O)OC`, the composite z-score was 1.39 in [1]; 1.42 in assay [5]; -0.115 in assay [7]; 1.43 in assay [8]; 0.794 in assay [9]; -0.164 in assay [10]. Besides, the composite z-score in assay [11] was 1.09; in assay [12], -0.18; in assay [13] it was -0.495; in assay [15], 0.563; in [16], 0.0696; in assay [17], -0.344. Besides, the composite z-score in [18] was found to be 0.454; in assay [19] it was 0.28; in [20], 0.284. The z-score was -0.441 (inactive) in assay [2]; -0.705 (inactive) in assay [3]; 0.198 (inactive) in assay [4]; -0.608 (inactive) in [6]; -1.89 (inactive) in [14].

Regarding `O=C(NCCN1CCOCC1)[C@@H]1c2ccccc2C(=O)N(C2Cc3ccccc3C2)[C@H]1c1ccc(CO)cc1`, the composite z-score was 0.925 in assay [1]; 3.2 in assay [5]; -0.0145 in assay [7]; -0.398 in [8]; 0.123 in assay [9]; -0.214 in assay [10]. In addition, the composite z-score is 0.909 in assay [11]; 0.0974 in [12]; 0.852 in assay [13]; -0.223 in [15]; 1.05 in assay [16]; -0.812 in [17]. In addition, the composite z-score in assay [18] was -0.414; in [19] it was -0.666; in assay [20] it was -0.363. The z-score was -2.95 (inactive) in assay [2]; -0.534 (inactive) in assay [3]; -0.979 (inactive) in assay [4]; 1.78 (inactive) in [6]; -1.38 (inactive) in assay [14].
